Measurements published in paper PMC7819943, “Rice protein-binding microarrays: a tool to detect cis-acting elements near promoter regions in rice”.
The full ranking holds about 35,000 sequences; the median of “fluorescence intensity (a.u.)” is about 10,000, and the highest 2% start at about 52,000. For the sample, the highest values were picked, then their nearest neighbours and some sequences at random.

These sequences were tested against T1, OsWOX13 (Oryza sativa, UniProt Q5QMM3 1-267) (assay: protein-binding microarray (RPBM); PBS, 2% BSA, 51.3 ng/ul salmon testes DNA, 50 uM zinc acetate, 200 nM TF, 25 C, 1 h; high values mean tight binding). Conditions: protein: recombinant; tags: N-terminal polyhistidine and DsRed monomer fusion (pET32a); label: CyDye5-dUTP incorporated in the synthesized complementary strand; 3' TTTTT single-stranded linker to array surface; dsDNA, one strand shown.
T1 sequence: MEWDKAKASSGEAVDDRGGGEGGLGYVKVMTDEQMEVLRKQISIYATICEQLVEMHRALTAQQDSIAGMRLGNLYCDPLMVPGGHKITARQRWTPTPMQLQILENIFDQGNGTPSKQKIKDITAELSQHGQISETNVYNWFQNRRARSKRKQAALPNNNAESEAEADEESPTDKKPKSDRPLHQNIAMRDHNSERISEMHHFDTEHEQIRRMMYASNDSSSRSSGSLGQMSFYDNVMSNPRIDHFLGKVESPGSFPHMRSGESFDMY
In short: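 Ni–NTA purification followed expression in E. coli BL21-CodonPlus of transcription factors fused N-terminally to a polyhistidine tag and DsRed. At 200 nM in PBS with 2% BSA, salmon testes DNA and 50 µM zinc acetate, the protein was incubated for 1 h at 25 °C with a custom Agilent array that had been primer-extended with Cy5-dUTP and blocked with 2% BSA. After washing, the array was read on an Axon 4000B scanner. The binding signal is per-feature fluorescence intensity in arbitrary units.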
For “CTAATCTAATCATCGGATTAGGAAATAAGTAAGCAAACAACGGAGTCACCTAGTGCAG”, the binding signal was 6880 fluorescence intensity (a.u.). With “CTATTGATTGTTGGCGAGCATGTTCTTATCCAGTTGACTTCGGAGTCACCTAGTGCAG” the binding signal was 33100 fluorescence intensity (a.u.). In the case of “AAATTTATGTAATTATTATTTATTTTATTGTGACTTGATTCGGAGTCACCTAGTGCAG”, the binding signal is reported as 8590 fluorescence intensity (a.u.). For “AATTAATTTAGCCCCTAATTAATTAGCAGCCAATCAACGGCGGAGTCACCTAGTGCAG”, the binding signal was 54000 fluorescence intensity (a.u.). In the case of “CTATTGATTATGATAATTTGAAGTTATATAGCTTGATTTGCGGAGTCACCTAGTGCAG”, the binding signal is reported as 57700 fluorescence intensity (a.u.). In the case of “AGTTTCCTAATCTATTATATGATAGTACTCGGTCGGAGCTCGGAGTCACCTAGTGCAG”, the binding signal is reported as 3210 fluorescence intensity (a.u.). In the case of “TTGAGATGATTTACTATTAATTTAGTCTATTGTTGAGATGCGGAGTCACCTAGTGCAG”, the binding signal is reported as 35700 fluorescence intensity (a.u.). For “GAGCGATTATAAAATTAATTGCTCCGCGGCTTAAGCCGAGCGGAGTCACCTAGTGCAG”, the binding signal was 5680 fluorescence intensity (a.u.). For “CGTTAATCGTTGTGATTGATGTCGGATATGTTTGCCACCACGGAGTCACCTAGTGCAG”, the binding signal was 58600 fluorescence intensity (a.u.). “TCTTCTGATTGCTTTCACACAAGATCCAGCAAAATTAATTCGGAGTCACCTAGTGCAG” was tested, and the binding signal was 16900 fluorescence intensity (a.u.). “TAATCTGTGATGATGGATTCTCGTTAAGCATATGTTCTTTCGGAGTCACCTAGTGCAG” was tested, and the binding signal was 5830 fluorescence intensity (a.u.). In the case of “TTGCAAAACTGGCTTAATTGATTCCATATTTCCATTCCACCGGAGTCACCTAGTGCAG”, the binding signal is reported as 32200 fluorescence intensity (a.u.). “GCAAATTGAATTAATTCGTGTGATATTTGTTCTGCACCGGCGGAGTCACCTAGTGCAG” was tested, and the binding signal was 59500 fluorescence intensity (a.u.). With “GCTGGTTTGATTAGATCTTCATCCCACGTGGCATTGACGTCGGAGTCACCTAGTGCAG” the binding signal was 17200 fluorescence intensity (a.u.). In the case of “CCTTAATTAATTAATTTCTAGATCTCAAGAGGGCAACAGACGGAGTCACCTAGTGCAG”, the binding signal is reported as 57200 fluorescence intensity (a.u.). In the case of “GGCTGACGTCTAAATAAATTTTGAGTAAATTACATTAGCGCGGAGTCACCTAGTGCAG”, the binding signal is reported as 15600 fluorescence intensity (a.u.). With “TGGCTGCTGATTGCAACAGTGGTACTGACATTAGCAGCAGCGGAGTCACCTAGTGCAG” the binding signal was 16300 fluorescence intensity (a.u.). For “CGGAATTAATCTGATTATGTGAGTGAATTGGCATTTTGAACGGAGTCACCTAGTGCAG”, the binding signal was 30700 fluorescence intensity (a.u.). “ATGACTATTTTCACCTATAATTATAAGTTATGGAACAATACGGAGTCACCTAGTGCAG” was tested, and the binding signal was 4820 fluorescence intensity (a.u.). With “TTGTATTTGTTAATGGAATGCTGATTGGTGCACAGCAAACCGGAGTCACCTAGTGCAG” the binding signal was 29900 fluorescence intensity (a.u.). In the case of “TTAATTAATTTCTCTAATGATTCTCAATCTTGTGTTCTTCCGGAGTCACCTAGTGCAG”, the binding signal is reported as 28300 fluorescence intensity (a.u.). With “TTTTCTTTCTTGATTGGGAAGGAAATTGGTGGTTAATCTCCGGAGTCACCTAGTGCAG” the binding signal was 23700 fluorescence intensity (a.u.). In the case of “GGTATGATAAACTTGACTAATTATACCATTGGATCATTGTCGGAGTCACCTAGTGCAG”, the binding signal is reported as 11000 fluorescence intensity (a.u.). For “AAATCATTAATAGTGCGTGATTAATTGAGTATTAATTATTCGGAGTCACCTAGTGCAG”, the binding signal was 8480 fluorescence intensity (a.u.). In the case of “CCCTAGACAGATCAGCTTTGGTGTCTTGGTGGTTGTTGTCCGGAGTCACCTAGTGCAG”, the binding signal is reported as 5440 fluorescence intensity (a.u.). “CATTATTGATTGATTGATTCGCAGATTCGCCGCTGCCACCCGGAGTCACCTAGTGCAG” was tested, and the binding signal was 57200 fluorescence intensity (a.u.). For “AAATTAATTAATACAATATATTCCTGCATGCCCTGTATAACGGAGTCACCTAGTGCAG”, the binding signal was 23800 fluorescence intensity (a.u.). In the case of “AATAATTTGGTTAGTTATTGTTAAGGAGAAATTTGATTCCCGGAGTCACCTAGTGCAG”, the binding signal is reported as 12500 fluorescence intensity (a.u.). “TTTGATTTGTTAATCCAGCTAGTCGTGGGGAATAGTGAAGCGGAGTCACCTAGTGCAG” was tested, and the binding signal was 42700 fluorescence intensity (a.u.). “AAAATTCATGATTGATTTTGTAGTGGATCAACCTTGCCAACGGAGTCACCTAGTGCAG” was tested, and the binding signal was 52400 fluorescence intensity (a.u.). For “CTTTATTGATTGAGAGGAACTATCTACCTCTGTAATGACACGGAGTCACCTAGTGCAG”, the binding signal was 39200 fluorescence intensity (a.u.). With “AGATGCTGCATGGTTGATTGGTTTCAAGTAATTTCATGGGCGGAGTCACCTAGTGCAG” the binding signal was 7340 fluorescence intensity (a.u.). With “TTACACTGATTGATGCTCCACATGAACACCACATGCATTTCGGAGTCACCTAGTGCAG” the binding signal was 32600 fluorescence intensity (a.u.). For “ATTAACGACTTTTAATTTGAAACGGATTGAGTAGCTAGTTCGGAGTCACCTAGTGCAG”, the binding signal was 16100 fluorescence intensity (a.u.). “ACAATTGAAGATAAATGACAAACCAATAAACCATTTGTTTCGGAGTCACCTAGTGCAG” was tested, and the binding signal was 5080 fluorescence intensity (a.u.). With “TTATGATTTTCATATAAATCAAATGGGACTTTAATTAATCCGGAGTCACCTAGTGCAG” the binding signal was 11500 fluorescence intensity (a.u.). With “ACAAAACCATTTGTGATTTTCTTTGAGTGCCCAGTTTTGTCGGAGTCACCTAGTGCAG” the binding signal was 3210 fluorescence intensity (a.u.). With “TTAAATTGTTAATACCTCTGTATATCATCCGATCTACGTACGGAGTCACCTAGTGCAG” the binding signal was 19600 fluorescence intensity (a.u.). “GACCTTATTTGCATTGATTGACCTTATTTGCATTGATTTTCGGAGTCACCTAGTGCAG” was tested, and the binding signal was 19600 fluorescence intensity (a.u.). In the case of “TTGTGACTTGACTTTGCCAATCTTAGTCTATTTTCTCGAGCGGAGTCACCTAGTGCAG”, the binding signal is reported as 5270 fluorescence intensity (a.u.). “GCGAACTTAATTGCTGCTAGAATGCTGCTGAAATTGGTGACGGAGTCACCTAGTGCAG” was tested, and the binding signal was 8360 fluorescence intensity (a.u.). For “ATGTGCTAATGATGGATTAATTACGCTTAATAAATTCGTCCGGAGTCACCTAGTGCAG”, the binding signal was 28000 fluorescence intensity (a.u.). “GGCTTAATTGTTGATTAAACATCAGGCTCTTCTTGCATATCGGAGTCACCTAGTGCAG” was tested, and the binding signal was 54900 fluorescence intensity (a.u.). With “TTATTTGCATTGATTTAATAGGGTTTACTCTTGCTTTGCACGGAGTCACCTAGTGCAG” the binding signal was 7870 fluorescence intensity (a.u.). For “GTGGATATCAATCTGTATATACTAGATCCCCACCCACCATCGGAGTCACCTAGTGCAG”, the binding signal was 6630 fluorescence intensity (a.u.). In the case of “TGGTGTAGGGTTATGATTGGATGAGTAGTGGAGGTAGGTACGGAGTCACCTAGTGCAG”, the binding signal is reported as 8550 fluorescence intensity (a.u.). With “TTTATCAAATTATCGTTTGTGTACTCTAGCTGGTCCTGGACGGAGTCACCTAGTGCAG” the binding signal was 3870 fluorescence intensity (a.u.). In the case of “ATGATTACTAAAACTGTACTTAAAGGCAATGGTTTCTGTACGGAGTCACCTAGTGCAG”, the binding signal is reported as 13900 fluorescence intensity (a.u.). In the case of “AATTTGATTGATTTTACTCTCGAGCCAATTGAGATGTCTGCGGAGTCACCTAGTGCAG”, the binding signal is reported as 64800 fluorescence intensity (a.u.). “TTATTAGATTGACTATAGATAAATTAGATAAATTGGAGTTCGGAGTCACCTAGTGCAG” was tested, and the binding signal was 53600 fluorescence intensity (a.u.). With “ACTTGATTGAAATCGAAGCATCTGTTTTCGCGTGTTTGAGCGGAGTCACCTAGTGCAG” the binding signal was 59900 fluorescence intensity (a.u.). In the case of “GATTATAAATTACAAGTGTTAATTTGATGAATTTTGTTATCGGAGTCACCTAGTGCAG”, the binding signal is reported as 19500 fluorescence intensity (a.u.). In the case of “GATTTAATTTATTTTGGTAATGATTTGTGGATGATTTTGGCGGAGTCACCTAGTGCAG”, the binding signal is reported as 31600 fluorescence intensity (a.u.). In the case of “GACAAATTTACAGTAGTTTAACTTTAAGCAAAGTCAAAACCGGAGTCACCTAGTGCAG”, the binding signal is reported as 6260 fluorescence intensity (a.u.). In the case of “ATGATTGATCCATGAATCCCATTATCCATCATCCTCGAGTCGGAGTCACCTAGTGCAG”, the binding signal is reported as 63300 fluorescence intensity (a.u.). In the case of “TAGCCACCGTGATTGATTGATCTATAGATCGATTGGTGCCCGGAGTCACCTAGTGCAG”, the binding signal is reported as 64000 fluorescence intensity (a.u.). For “CTATACAACAAATCATTAATTAGGCTCAAAAGAAAGAAAGCGGAGTCACCTAGTGCAG”, the binding signal was 11100 fluorescence intensity (a.u.). In the case of “TTCGTAAATTTGATCGAATTTGGCTTTTAGACGCTGGACACGGAGTCACCTAGTGCAG”, the binding signal is reported as 19200 fluorescence intensity (a.u.).
